Source: PubChem BioAssay (Tox21)
Results filed as inconclusive are left out. A call without a number means that no potency is given here. Activity calls are given as the source filed them. Unless noted, the call rests on the fitted dose curve; in most records, active means well fitted curve in the direction sought with a large enough effect in the repeat runs; inconclusive means weak or mixed curves; inactive means no such curve, though single readings can be large; an effect the other way counts as inactive or inconclusive.

Assays:
[1] = qHTS assay for small molecule agonists of the p53 signaling pathway (AID 651631; calls by dose curve; further: nearly all actives have a fitted effect of over 15% in size; further: potency means the concentration at half of the fitted maximal effect)
Method in brief: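 Testing took place in human colorectal HCT-116 cells with stable p53RE-driven beta-lactamase. After 16 h of compound exposure at 37 °C, a FRET substrate was added and fluorescence recorded 2 h later.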

[2] = qHTS assay for small molecules that induce genotoxicity in human embryonic kidney cells expressing luciferase-tagged ATAD5 (AID 651632); further: nearly all actives have a fitted effect of over 15% in size; further: potency means the concentration at half of the fitted maximal effect
Method in brief: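 Reporter cells (HEK293T) express luciferase-tagged ATAD5, a protein that accumulates after DNA damage. Treat 16 hr at 37C/5% CO2, add Amplite, wait 30 min at RT, and read luminescence.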

[3] = qHTS assay for small molecule disruptors of the mitochondrial membrane potential - cell viability (AID 720634; calls by dose curve; further: nearly all actives have a fitted effect of over 20% in size; further: potency means the concentration at half of the fitted maximal effect)
Method in brief: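 Measuring cytotoxicity alongside mitochondrial potential, the screen quantified ATP by luminescence in HepG2 cells after 1 hr compound incubation and a 30 min room-temperature CellTiter-Glo step.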

[4] = qHTS assay to test for compound auto fluorescence at 590 nm (red) in HepG2 cells (AID 720674)
Method in brief: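 Compound auto-fluorescence is scored relative to Rose Bengal sodium, measured at 540/590 nm in live HepG2 cultures after 1 hr compound contact (37 C, 5% CO2).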

[5] = qHTS assay to test for compound auto fluorescence at 460 nm (blue) in HEK293 cells (AID 720678)
Method in brief: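 Triamterene serves as the blue fluorophore standard. Compound signal at 405/460 nm is read in HEK293 wells (2,000 cells, 10% dialyzed FBS) after overnight treatment at 37C.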

[6] = qHTS assay to test for compound auto fluorescence at 590 nm (red) in HEK293 cells (AID 720679)
Method in brief: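 We plated HEK293 cells in 10% dialyzed FBS medium, let them adhere for 4-5 hr, then added 23 nL compound. Overnight at 37C and 5% CO2 preceded fluorescence measurement at 540/590nm.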

[7] = qHTS assay for small molecules that induce genotoxicity in human embryonic kidney cells expressing luciferase-tagged ATAD5 - cell viability (AID 651634; calls by dose curve; further: nearly all actives have a fitted effect of over 25% in size)
Method in brief: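 Seeding of 2,000 HEK293T ATAD5-luciferase cells per well preceded pin-tool compound transfer. Plates sat 15.5 hr at 37C under 5% CO2, then fluorescence was read after 30 min with CellTiter-Fluor.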

[8] = qHTS assay to test for compound auto fluorescence at 535 nm (green) in HepG2 cells (AID 720675)
[9] = qHTS assay for small molecule agonists of the p53 signaling pathway - cell viability (AID 651633; calls by dose curve; further: series mostly up to about 83 µM; nearly all actives have a fitted effect of over 30% in size)
Method in brief: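 p53RE-bla cells, seeded at 4,000 per well and rested 5 h at 37 C/5% CO2, received compounds in DMSO for 16 h at 37 C. CellTiter-Glo was then added, and luminescence was read after 30 min at room temperature to gauge cytotoxicity.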

[10] = qHTS assay for small molecule disruptors of the mitochondrial membrane potential (AID 720635); further: potency means the concentration at half of the fitted maximal effect
Method in brief: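 HepG2 cells (2,000/well) attached overnight at 37C, then took compound for 1 hr at 37C, 5% CO2. Mito-MPS dye was added for 30 min; fluorescence was read at 490/535 nm (monomers) and 540/590 nm (aggregates).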

Row | SMILES | Potency [1] | Potency [2] | Potency [3] | Potency [4] | Potency [5] | Potency [6] | Potency [7] | Potency [8] | Potency [9] | Potency [10]
1 | CO[C@H]1C[C@H](O[C@H]2[C@H](C)[C@@H](O[C@@H]3O[C@H](C)C[C@H](N(C)C)[C@H]3OC(C)=O)[C@@H](C)C[C@]3(CO3)C(=O)[C@H](C)[C@@H](OC(C)=O)[C@@H](C)[C@@H](C)OC(=O)[C@@H]2C)O[C@@H](C)[C@@H]1OC(C)=O | inactive | inactive | inactive | inactive | inactive | inactive |  |  |  | 
2 | COc1ccc(-c2noc(CC(=O)O)c2-c2ccc(OC)cc2)cc1 | inactive | inactive | inactive | inactive | inactive | inactive | inactive | inactive |  | 
3 | O=C(O)c1cc2ccccc2c(Cc2c(O)c(C(=O)O)cc3ccccc23)c1O | inactive | inactive | inactive | inactive | inactive | inactive | inactive | inactive |  | 
4 | COc1cc([C@@H]2c3cc4c(cc3C(O[C@@H]3O[C@@H]5COC(c6cccs6)O[C@H]5[C@H](O)[C@H]3O)C3COC(=O)[C@@H]32)OCO4)cc(OC)c1O (stereo partly specified) | 0.376 µM (active) | inactive | inactive | inactive | inactive | inactive | inactive | inactive |  | 
5 | COc1cc2c(cc1OC)[C@@H](c1ccccc1)CN(C)CC2 | inactive |  | inactive | inactive | inactive | inactive | inactive | inactive | inactive | 
6 | COC(=O)[C@H]1[C@H]2C[C@@H]3c4[nH]c5cc(OC)ccc5c4CCN3C[C@H]2C[C@@H](OC(=O)/C=C/c2cc(OC)c(OC)c(OC)c2)[C@@H]1OC | inactive |  | inactive | inactive | inactive | inactive | inactive | inactive | inactive | inactive
7 | CCCCCCCCCCCCCCCCCC(=O)OCCO | inactive |  | inactive | inactive | inactive | inactive | inactive | inactive | inactive | inactive
8 | CC1CCC(NC(=O)N(CCCl)N=O)CC1 (stereo unspecified) | inactive |  | inactive | inactive | inactive | inactive | inactive | inactive | inactive | inactive
9 | CCCCCCCCCCCCOCCCN | inactive |  | inactive | inactive | inactive | inactive | inactive | inactive | inactive | inactive
10 | NC(Cc1ccccc1)C(=O)O (stereo unspecified) | inactive |  | inactive | inactive | inactive | inactive | inactive | inactive | inactive | inactive
11 | CC[C@H](CC[C@@H](C)[C@H]1CC[C@H]2[C@@H]3CC=C4C[C@@H](O)CC[C@]4(C)[C@H]3CC[C@]12C)C(C)C | inactive |  | inactive | inactive | inactive | inactive | inactive | inactive | inactive | 
12 | CCC(=O)O[C@H]1CC[C@H]2[C@@H]3CCc4cc(O)ccc4[C@H]3CC[C@]12C | 33.5 µM (active) | inactive |  | inactive | inactive | inactive | inactive | inactive |  | 11.9 µM (active)
13 | Nc1ncnc2c1ncn2[C@@H]1O[C@H](COP(=O)(O)OP(=O)(O)OP(=O)(O)O)[C@@H](O)[C@H]1O | 26.6 µM (active) |  | 9.44 µM (active) | inactive | inactive | inactive | inactive | inactive | inactive | 
14 | CCCCCCCCCCCCCCCCSCC(COC)COP(=O)([O-])OCC[N+](C)(C)C (stereo unspecified) | inactive |  | inactive | inactive | inactive | inactive | inactive | inactive | inactive | 
15 | CCCC(=O)Nc1ncnc2c1ncn2[C@@H]1O[C@@H]2COP(=O)(O)O[C@H]2[C@H]1OC(=O)CCC | inactive |  | inactive | inactive | inactive | inactive | inactive | inactive | inactive | inactive
16 | OCCO[C@@H]1[C@@H](O)[C@H](O)[C@@H](CO)O[C@@H]1O | inactive |  | inactive | inactive | inactive | inactive | inactive | inactive | inactive | inactive
17 | C[C@]12C=CC(=O)C=C1CC[C@@H]1[C@@H]2[C@@H](O)C[C@@]2(C)[C@H]1CC[C@]2(O)C(=O)COC(=O)CCC(=O)O | inactive |  | inactive | inactive | inactive | inactive | inactive | inactive | inactive | inactive

Row | SMILES | Potency [1] | Potency [2] | Potency [3] | Potency [4] | Potency [5] | Potency [6] | Potency [7] | Potency [8] | Potency [9] | Potency [10]
18 | NCCCC[C@H](N)C(=O)O | inactive | inactive | inactive | inactive | inactive | inactive | inactive |  |  | 
19 | NCCCC[C@H](NC(=O)[C@@H]1CCCN1C(=O)[C@@H]1CSSC[C@H](N)C(=O)N[C@@H](Cc2ccccc2)C(=O)N[C@@H](Cc2ccccc2)C(=O)N[C@@H](CCC(N)=O)C(=O)N[C@@H](CC(N)=O)C(=O)N1)C(=O)NCC(N)=O | inactive | inactive | inactive | inactive | inactive | inactive |  | inactive |  | inactive
20 | CCCCC(=O)OCC(=O)[C@]1(O)Cc2c(O)c3c(c(O)c2[C@@H](O[C@H]2C[C@H](NC(=O)C(F)(F)F)[C@H](O)[C@H](C)O2)C1)C(=O)c1c(OC)cccc1C3=O | 4.22 µM (active) | 3.35 µM (active) | inactive | inactive | inactive | inactive |  | inactive |  | 1.19 µM (active)
21 | Cc1ccc(/C(=C\CN2CCCC2)c2cccc(/C=C/C(=O)O)n2)cc1 | inactive |  | inactive | inactive | inactive | inactive | inactive | inactive | inactive | 
22 | COc1ccc(/C=C/C(=O)OCCC(C)C)cc1 | inactive |  | inactive | inactive | inactive | inactive | inactive | inactive | inactive | inactive
23 | C=CCSSSCC=C | 9.44 µM (active) |  | inactive | inactive | inactive |  | inactive | inactive | inactive | 
24 | O=C(O)c1cccc(/C=C2/C[C@@H]3[C@@H](/C=C/[C@@H](O)C4CCCCC4)[C@H](O)C[C@@H]3O2)c1 | inactive | inactive | inactive | inactive | inactive | inactive | inactive | inactive |  | 
25 | CC(C)(C)C(=O)OCOC(=O)[C@@H]1N2C(=O)[C@@H](N=CN3CCCCCC3)[C@H]2SC1(C)C | inactive |  | inactive | inactive | inactive | inactive | inactive | inactive | inactive | 
26 | CCCCCCCCCCCCCCCC(=O)OC[C@@H](NC(=O)C(Cl)Cl)[C@H](O)c1ccc([N+](=O)[O-])cc1 | inactive |  | inactive | inactive | inactive | inactive | inactive | inactive | inactive | 33.5 µM (active)
27 | NC(=S)N=Nc1ccc(NN=C(N)N)cc1 | inactive | inactive | inactive | inactive | inactive | inactive |  | inactive |  | 2.98 µM (active)
28 | O=P(O)(O)C(O)(Cc1cnc2ccccn12)P(=O)(O)O | inactive |  | inactive | inactive | inactive | inactive |  | inactive | inactive | inactive
29 | CCCCCCCCCCCCCCCCCC(=O)OC[C@@H](O)[C@H]1OC[C@H](O)[C@H]1O |  | inactive | inactive | inactive | inactive |  | inactive | inactive | inactive | inactive
30 | O=C(O)COc1ccc(CCNS(=O)(=O)c2ccccc2)s1 |  | inactive | inactive | inactive | inactive | inactive | inactive | inactive | inactive | inactive
31 | Cc1ccccc1CNc1ncnc2c1ncn2[C@@H]1O[C@H](CO)[C@@H](O)[C@H]1O | inactive |  |  | inactive | inactive | inactive | inactive | inactive |  | inactive
32 | CO[C@H]1O[C@@H]2O[C@@]3(C)CC[C@H]4[C@H](C)CC[C@@H]([C@H]1C)[C@@]24OO3 | inactive |  | inactive | inactive | inactive | inactive |  | inactive | inactive | inactive
33 | COc1ccc(CC2c3cc(OC)c(OC)cc3CC[N+]2(C)CCC(=O)OCCCCCOC(=O)CC[N+]2(C)CCc3cc(OC)c(OC)cc3C2Cc2ccc(OC)c(OC)c2)cc1OC (stereo unspecified) |  | inactive | inactive | inactive | inactive | inactive | inactive | inactive | inactive | inactive
